Assay [1] has as its target Estrogen receptor beta (Homo sapiens) (UniProt Q92731). In words: qHTS assay to identify small molecule agonists of the estrogen receptor beta (ER-beta) signaling pathway (AID 1259377; active = well fitted activation curve with a large enough effect in the signal ratio in the repeat runs, not every such curve was filed as active; the % refers to the signal ratio). An outline of the steps: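 ER-beta-UAS-bla HEK293T cells in medium with 2% charcoal-stripped FBS were exposed to compounds for 16 h at 37C. Beta-lactamase reporter activity was read as fluorescence after 2 h with LiveBLAzer B/G FRET substrate at room temperature.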
(In general: qHTS replaces the single test concentration by a dilution series.)

Assay [2] in a line: qHTS assay to identify small molecule agonists of the androgen receptor (AR) signaling pathway in the presence of an antagonist - cell viability counter screen (AID 1259379).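 Also: MDA-kb2 human breast cancer cells carrying an MMTV luciferase reporter; series mostly up to about 92 µM; nearly all actives have a fitted effect of over 25% in size.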 An outline of the steps: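 MDA-kb2 human breast carcinoma cells (stable MMTV-luciferase, AR/GR responsive) were seeded 3,000 cells/well, pre-incubated 5 hr at 37C without CO2, then given 3.0uM nilutamide and compounds at 15 concentrations for 16 hr. Viability was read by CellTiter-Fluor fluorescence.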

Assay [3] in a line: qHTS assay to identify small molecule agonists of the estrogen receptor beta (ER-beta) signaling pathway - cell viability counter screen (AID 1259380). Also: nearly all actives have a fitted effect of over 30% in size. An outline of the steps:
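ER-beta-UAS-bla HEK293T cells in medium with 2% charcoal-stripped FBS were preincubated 6 hr at 37C, dosed with compound in DMSO for 16 hr, then after the bla read, CellTiter-Glo was added for 30 min at room temperature; luminescence recorded.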

The nature of assay [4]: qHTS assay to identify small molecule antagonists of the estrogen receptor beta (ER-beta) signaling pathway - cell viability counter screen (AID 1259382).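 Also: HEK293T cells carrying ER-beta-UAS-bla reporter stimulated with estradiol; series mostly up to about 92 µM; nearly all actives have a fitted effect of over 55% in size.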 An outline of the steps:
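ER-beta-UAS-bla HEK293T cells (2,000/well, 2% charcoal-stripped FBS) were pre-incubated 6 hr at 37C, then given compound plus 1nM final 17-beta-estradiol for 16 hr. Viability was read in the same wells by CellTiter-Glo luminescence after 30 min at room temperature.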

The target in assay [5] is Estrogen receptor (Homo sapiens) (UniProt P03372). In words: qHTS assay to identify small molecule agonists of the estrogen receptor alpha (ER-alpha) signaling pathway in the presence of an antagonist (AID 1259383; calls by dose curve; also: top concentration of the series differs between compounds; nearly all actives have a fitted effect of over 15% in size). The gist of the method: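 VM7Luc4E2 cells (endogenous full-length ER-alpha, 4×ERE-luciferase) were precultured 5 days in phenol red-free medium with 10% charcoal-stripped FBS, given 10.0nM ICI-182,780 (final), then treated with compounds at 15 concentrations for 22hr at 37C; luminescence read with ONE-Glo.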

Assay [6] is described as follows: qHTS assay to identify small molecule agonists or antagonists of the thyroid stimulating hormone receptor (TSHR) signaling pathway - wild type cell line counter screen (AID 1259384; calls by dose curve). The gist of the method: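 Wild-type Hek293 cells, 800/well, 18 h at 37C, then compound with Ro20-1724 for 30 min RT. cAMP by HTRF (cAMP-d2/anti-cAMP cryptate), 1 h RT, fluorescence read. 15 concentrations, triplicates.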

Assay [7] deals with Thyrotropin receptor (Homo sapiens) (UniProt P16473). Briefly: qHTS assay to identify small molecule antagonists of the thyroid stimulating hormone receptor (TSHR) signaling pathway (AID 1259385; calls by dose curve; also: nearly all actives have a fitted effect of over 20% in size). The gist of the method:
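TSHR-HEK293 cells (800/well) plated 18 h, then compounds with Ro20-1724 and TSH at 1.5 ng/mL final, 30 min at room temperature. cAMP quantified by HTRF (cAMP-d2/anti-cAMP-cryptate, 1 h); 15 concentrations in triplicate.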

Assay [8] in a line: qHTS assay to identify small molecule agonists of the estrogen receptor alpha (ER-alpha) signaling pathway in the presence of an antagonist - cell viability counter screen (AID 1259386).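 Also: cells exposed to compounds for 22 h at 37 °C before the viability read; nearly all actives have a fitted effect of over 30% in size.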 Also: potency is read from the fitted curve at half-maximal effect. The gist of the method: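 VM7Luc4E2 cells (endogenous full-length ER-alpha, 4×ERE-luciferase) were held 5 days in phenol red-free medium with 10% charcoal-stripped FBS, plated, then given 10.0nM ICI-182,780 and compounds at 15 concentrations for 22hr at 37C; viability read by CellTiter-Fluor fluorescence.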

Assay [9] has as its target Progesterone receptor (Homo sapiens) (UniProt P06401). Briefly: qHTS assay to identify small molecule agonists of the progesterone receptor (PR) signaling pathway (AID 1346784; calls by dose curve; also: nearly all actives have a fitted effect of over 30% in size). An outline of the steps:
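PR-UAS-bla HEK 293T cells (beta-lactamase reporter under UAS) in 2% charcoal-stripped FBS, dosed with 23 nL compound after 6 hr, incubated 16hr at 37C. LiveBLAzer B/G FRET substrate added, fluorescence read after 2 hours.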

The target is the same in assay [10]. Briefly: qHTS assay to identify small molecule antagonists of the progesterone receptor (PR) signaling pathway (AID 1346795; active = well fitted inhibition curve with a large enough effect in the signal ratio in the repeat runs, not every such curve was filed as active; the % refers to the signal ratio). The gist of the method: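 PR-UAS-bla HEK293T cells with beta-lactamase reporter under UAS control, in 2% charcoal-stripped FBS, treated with compounds plus 1 nM promegestone (R5020, final) for 16 hr at 37C. Read-out: FRET beta-lactamase substrate fluorescence after 2 hr at room temperature.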

The nature of assay [11]: qHTS assay to identify small molecule antagonists of the progesterone receptor (PR) signaling pathway - cell viability counter screen (AID 1346798). Also: series mostly up to about 92 µM; nearly all actives have a fitted effect of over 50% in size. The gist of the method:
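PR-UAS-bla HEK293T cells, 3,000/well in 2% charcoal-stripped FBS medium, dosed with compounds plus R5020 agonist and incubated 16 h at 37C. Viability then measured in the same wells by CellTiter-Glo luminescence after 30 min at RT.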

Assay [12] can be described thus: qHTS assay to identify small molecule agonists of the progesterone receptor (PR) signaling pathway - cell viability counter screen (AID 1346799; calls by dose curve; also: nearly all actives have a fitted effect of over 45% in size). An outline of the steps:
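Counter screen in the PR-UAS-bla HEK293T wells (2% charcoal-stripped FBS, 16 h compound exposure at 37 C) after the bla read. CellTiter-Glo added, 30 min at room temperature, luminescence read as cell viability.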

Assay [13] can be described thus: qHTS assay to identify small molecule antagonists of the TGF-beta/Smad signaling pathway - cell viability counter screen (AID 1346824). Also: nearly all actives have a fitted effect of over 50% in size. An outline of the steps:
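SBE-bla HEK 293T cells, incubated overnight, then compound plus 0.25 ng/mL TGF-beta1 (stock added) for 5 hr at 37 C. Viability was read in the same wells by CellTiter-Glo luminescence after 30 min at room temperature.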

The target of assay [14] is Thyrotropin-releasing hormone receptor (Homo sapiens) (UniProt P34981). Briefly: qHTS assay to identify small molecule antagonists of the thyrotropin-releasing hormone receptor (TRHR) signaling pathway (AID 1346877; active = well fitted inhibition curve with a large enough effect in the repeat runs, not every such curve was filed as active; also: series mostly up to about 51 µM). An outline of the steps:
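TRHR-expressing HEK293 cells were seeded, cultured 18 h at 37 °C, then loaded with calcium dye for 2 h. Compounds were pre-incubated 5 min at room temperature before 1 nM TRH (final) was added, and kinetic fluorescence was recorded for 3 min.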

Assay [15] has the same target. Briefly: qHTS assay to identify small molecule agonists of the thyrotropin-releasing hormone receptor (TRHR) signaling pathway (AID 1346891; calls by dose curve; also: series mostly up to about 58 µM). An outline of the steps:
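HEK293 cells expressing TRHR plated 18 h at 37 C/5% CO2, calcium dye-loaded 2 h at 37 C, then compound added (agonist mode); kinetic calcium fluorescence read 3 min at 1 s intervals; 15 concentrations in triplicate.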

Assay [16] can be described thus: Human pregnane X receptor (PXR) small molecule agonists, qHTS cell viability counter screen (AID 1346977). Also: nearly all actives have a fitted effect of over 50% in size. The gist of the method: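 PXR-Luc HepG2 cells (2,000/well, 5% charcoal-stripped FBS) preincubated 5 hr, then exposed to compounds 24 hr at 37 C. Viability read in the same wells by CellTiter-Fluor fluorescence, reagent added at 23 hr, 1 hr incubation.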
Assay [17] in a line: qHTS assay to identify small molecule agonists of the TGF-beta/Smad signaling pathway (AID 1346859; active = well fitted activation curve with a large enough effect in the signal ratio in the repeat runs, not every such curve was filed as active; the % refers to the signal ratio; also: series mostly up to about 77 µM). An outline of the steps: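 SBE-bla HEK293T cells plated overnight, then compound exposure for 5 h at 37 C. Beta-lactamase reporter read with LiveBLAzer B/G FRET substrate after 2 h at room temperature, fluorescence at 405 nm excitation, 460/530 nm emission.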
Assay [18] can be described thus: qHTS assay to identify small molecule agonists of the TGF-beta/Smad signaling pathway - cell viability counter screen (AID 1346829). Also: top concentration of the series differs between compounds; nearly all actives have a fitted effect of over 45% in size. The gist of the method:
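Luminescence from CellTiter-Glo, read after a 30 min room-temperature incubation, gives cell viability of SBE-bla HEK 293T cells treated 5 hr with compounds at 37 C.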

“And” between values parts separate entries of the source, which are not always exact repeats. Equal entries are not always repeated. Inconclusive results are not listed. The source made the active and inactive calls. Unless noted, calls follow the shape of the dose curve; as a rule, active = well fitted curve in the direction sought with a large enough effect in the repeat runs; inconclusive = weak or mixed curves; inactive = no such curve, though single readings can be large; an effect the other way counts as inactive or inconclusive.

Sequence of Thyrotropin-releasing hormone receptor (Homo sapiens) (P34981 whole entry, looked up): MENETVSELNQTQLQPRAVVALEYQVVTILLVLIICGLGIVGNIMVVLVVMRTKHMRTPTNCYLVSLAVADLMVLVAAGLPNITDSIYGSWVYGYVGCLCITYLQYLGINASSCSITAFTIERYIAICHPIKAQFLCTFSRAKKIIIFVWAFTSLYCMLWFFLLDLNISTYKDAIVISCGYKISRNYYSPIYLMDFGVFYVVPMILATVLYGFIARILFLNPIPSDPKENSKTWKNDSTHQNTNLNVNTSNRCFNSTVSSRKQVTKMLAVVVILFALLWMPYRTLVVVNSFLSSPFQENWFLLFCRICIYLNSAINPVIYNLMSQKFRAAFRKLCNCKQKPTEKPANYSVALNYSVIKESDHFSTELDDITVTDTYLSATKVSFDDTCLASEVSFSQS
Sequence of Estrogen receptor (Homo sapiens) (P03372 whole entry, looked up): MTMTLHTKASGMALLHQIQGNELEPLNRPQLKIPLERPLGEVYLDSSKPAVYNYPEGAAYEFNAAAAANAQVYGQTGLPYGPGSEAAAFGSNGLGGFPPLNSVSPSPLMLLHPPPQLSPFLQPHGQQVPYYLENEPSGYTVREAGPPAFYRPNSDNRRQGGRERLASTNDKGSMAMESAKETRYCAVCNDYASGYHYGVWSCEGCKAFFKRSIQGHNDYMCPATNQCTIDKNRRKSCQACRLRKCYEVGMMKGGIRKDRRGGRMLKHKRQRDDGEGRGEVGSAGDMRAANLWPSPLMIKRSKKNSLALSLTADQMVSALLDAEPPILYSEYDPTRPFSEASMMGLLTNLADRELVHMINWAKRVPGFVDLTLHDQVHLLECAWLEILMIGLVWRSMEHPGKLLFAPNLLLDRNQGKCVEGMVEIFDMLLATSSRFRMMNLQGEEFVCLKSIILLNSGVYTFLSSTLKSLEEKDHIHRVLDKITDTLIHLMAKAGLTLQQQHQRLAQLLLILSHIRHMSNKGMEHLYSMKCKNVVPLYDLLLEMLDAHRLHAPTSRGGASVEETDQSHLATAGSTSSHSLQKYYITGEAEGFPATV
Sequence of Thyrotropin receptor (Homo sapiens) (P16473 whole entry, looked up): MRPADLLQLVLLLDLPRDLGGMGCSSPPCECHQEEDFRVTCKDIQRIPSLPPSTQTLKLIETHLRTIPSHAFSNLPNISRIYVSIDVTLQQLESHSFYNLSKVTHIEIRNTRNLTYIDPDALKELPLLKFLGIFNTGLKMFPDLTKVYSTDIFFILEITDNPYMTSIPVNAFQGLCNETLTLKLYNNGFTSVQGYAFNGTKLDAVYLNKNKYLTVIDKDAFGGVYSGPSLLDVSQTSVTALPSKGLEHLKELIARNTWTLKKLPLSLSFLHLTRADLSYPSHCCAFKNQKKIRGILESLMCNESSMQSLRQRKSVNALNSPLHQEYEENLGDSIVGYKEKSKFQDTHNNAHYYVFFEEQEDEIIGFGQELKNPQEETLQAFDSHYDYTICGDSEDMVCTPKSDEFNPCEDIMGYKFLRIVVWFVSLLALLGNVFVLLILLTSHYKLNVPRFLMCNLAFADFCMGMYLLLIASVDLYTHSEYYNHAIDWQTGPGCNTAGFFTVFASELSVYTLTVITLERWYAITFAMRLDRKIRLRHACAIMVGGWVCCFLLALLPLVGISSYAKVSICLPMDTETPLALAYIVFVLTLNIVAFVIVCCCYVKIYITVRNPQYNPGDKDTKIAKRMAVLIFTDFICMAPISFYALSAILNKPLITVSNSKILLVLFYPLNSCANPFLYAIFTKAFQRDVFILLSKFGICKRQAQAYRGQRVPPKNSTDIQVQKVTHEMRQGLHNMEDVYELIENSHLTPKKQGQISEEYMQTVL
Sequence of Estrogen receptor beta (Homo sapiens) (Q92731 whole entry, looked up): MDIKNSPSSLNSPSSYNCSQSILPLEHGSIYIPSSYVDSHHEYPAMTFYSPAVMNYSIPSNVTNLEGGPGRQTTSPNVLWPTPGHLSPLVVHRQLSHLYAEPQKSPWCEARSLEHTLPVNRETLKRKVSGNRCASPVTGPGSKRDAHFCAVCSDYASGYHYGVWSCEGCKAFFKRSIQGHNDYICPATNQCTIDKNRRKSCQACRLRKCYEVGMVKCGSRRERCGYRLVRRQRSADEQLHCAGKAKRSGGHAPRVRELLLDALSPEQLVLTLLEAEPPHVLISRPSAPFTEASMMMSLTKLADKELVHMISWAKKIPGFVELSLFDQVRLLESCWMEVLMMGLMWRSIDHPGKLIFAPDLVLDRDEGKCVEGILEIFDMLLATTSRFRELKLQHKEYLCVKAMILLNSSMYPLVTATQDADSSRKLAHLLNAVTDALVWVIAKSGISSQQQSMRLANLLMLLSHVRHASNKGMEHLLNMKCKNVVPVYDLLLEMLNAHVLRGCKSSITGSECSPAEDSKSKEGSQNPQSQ
Sequence of Progesterone receptor (Homo sapiens) (P06401 whole entry, looked up): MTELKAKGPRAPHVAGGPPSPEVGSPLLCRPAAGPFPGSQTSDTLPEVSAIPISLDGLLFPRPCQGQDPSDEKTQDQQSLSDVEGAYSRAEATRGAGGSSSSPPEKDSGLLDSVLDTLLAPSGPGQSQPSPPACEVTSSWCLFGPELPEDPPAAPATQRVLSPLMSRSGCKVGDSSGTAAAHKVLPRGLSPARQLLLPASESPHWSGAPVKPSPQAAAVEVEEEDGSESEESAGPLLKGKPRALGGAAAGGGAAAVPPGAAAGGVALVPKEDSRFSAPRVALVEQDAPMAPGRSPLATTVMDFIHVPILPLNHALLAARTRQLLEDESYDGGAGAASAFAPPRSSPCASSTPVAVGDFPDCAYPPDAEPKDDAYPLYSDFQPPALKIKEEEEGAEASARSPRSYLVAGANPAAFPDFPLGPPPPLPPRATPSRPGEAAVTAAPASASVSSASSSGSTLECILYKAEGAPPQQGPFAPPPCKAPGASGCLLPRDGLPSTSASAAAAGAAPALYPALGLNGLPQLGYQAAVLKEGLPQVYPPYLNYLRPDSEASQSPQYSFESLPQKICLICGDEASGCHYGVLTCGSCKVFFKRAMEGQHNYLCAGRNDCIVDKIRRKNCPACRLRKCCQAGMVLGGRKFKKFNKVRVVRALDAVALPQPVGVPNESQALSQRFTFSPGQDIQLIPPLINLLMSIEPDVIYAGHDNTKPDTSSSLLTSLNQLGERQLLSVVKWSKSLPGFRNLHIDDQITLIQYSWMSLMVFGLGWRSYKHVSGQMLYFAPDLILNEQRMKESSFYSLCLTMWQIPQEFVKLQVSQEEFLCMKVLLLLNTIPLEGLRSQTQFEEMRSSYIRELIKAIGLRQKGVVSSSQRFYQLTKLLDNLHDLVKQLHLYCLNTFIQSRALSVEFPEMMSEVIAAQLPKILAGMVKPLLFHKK

Turning to `CCOc1ccc(N)cc1`, the Potency result in [1], in assay [2], in [3], in [8], in assay [9] and in assay [10] was “inactive” each time. Moreover, the Potency result in assay [11], in [13] and in assay [16] was “inactive” each time. Also, the outcome in assay [4], in assay [5], in assay [6], in assay [7], in assay [12] and in assay [14] was inactive. Besides, the result in assay [15] was inactive.
With `CC(=O)C1CCOC1=O` (configuration not stated), the Potency entry in [1], in assay [2], in [3], in assay [8], in [9] and in assay [10] was “inactive” in each case. Moreover, the Potency result in [11] and in [13] was “inactive” each time. For the same compound, the call in assay [4], in assay [6], in [7], in assay [12] and in assay [17] was inactive.
Regarding `Nc1ccc(N)cc1`, the Potency result in assay [1], in assay [2], in assay [3], in assay [9], in assay [10] and in assay [11] was “inactive” throughout. Moreover, the Potency result in assay [13] is “inactive”. Further, the result in [4], in assay [6], in assay [12], in [14] and in assay [15] was inactive. In addition, the Potency in assay [8] is 54.7 µM (active) and 54.5 µM (active).
Regarding `O=C(O)c1cc(Oc2ccc(C(F)(F)F)cc2Cl)ccc1[N+](=O)[O-]`, the Potency result in [1], in [2], in [3], in assay [8], in [9] and in assay [10] was “inactive” each time. Besides, the Potency result in assay [11], in assay [13] and in assay [16] was “inactive” in each case. For the same compound, the compound was called inactive in [4], in [6], in [7], in assay [12], in assay [14] and in [15].
In the case of `O=S(=O)(O)OOS(=O)(=O)O`, the Potency result in [1], in assay [2], in [3], in assay [8], in [9] and in [10] was “inactive” in each case. In addition, the Potency entry in assay [11], in assay [13], in assay [18] and in assay [16] was “inactive” throughout. The result in [4], in [12], in assay [14] and in assay [15] was inactive.
Regarding `N#Cc1ccccn1`, the Potency result in [1], in assay [2], in [3], in assay [8], in assay [9] and in assay [10] was “inactive” in each case. The Potency result in assay [11], in assay [13] and in [16] was “inactive” each time. In addition, the result in [4], in assay [5], in assay [6], in assay [7], in assay [12] and in assay [17] was inactive. In addition, the outcome in assay [14] and in [15] was inactive.
With `CN(C)NC(=O)CCC(=O)O`, the Potency result in assay [1], in [2], in assay [3], in [8], in assay [9] and in assay [10] was “inactive” throughout. The Potency entry in assay [11], in [13], in [18] and in assay [16] was “inactive” throughout. Also, the outcome in assay [4], in [6], in assay [7], in assay [12] and in [17] was inactive.
On to `CN(C)C(=O)Nc1cccc(C(F)(F)F)c1`, for which the Potency result in [1], in [2], in assay [3], in [8], in assay [9] and in [10] was “inactive” in each case. Also, the Potency entry in assay [11], in [13], in [18] and in [16] was “inactive” each time. The compound was called inactive in assay [4], in [6], in assay [7], in assay [12], in assay [17] and in [14]. For the same compound, the compound was called inactive in assay [15].
As to `C=CC(=O)OCC(CC)CCCC` (configuration not stated), the Potency result in [1], in [2], in [3], in assay [8], in assay [9] and in assay [10] was “inactive” each time. Besides, the Potency result in assay [11], in assay [13], in assay [18] and in [16] was “inactive” each time. In addition, the result in assay [4], in [6], in assay [7], in [12] and in assay [17] was inactive.
Take `CSc1nnc(C(C)(C)C)c(=O)n1N`: the Potency result in assay [1], in assay [2], in [3], in assay [8], in [9] and in [10] was “inactive” in each case. In addition, the Potency result in [11], in assay [13], in assay [18] and in assay [16] was “inactive” each time. For the same compound, the outcome in assay [4], in [6], in [7], in [12], in [17] and in assay [14] was inactive. In addition, the call in assay [15] was inactive.

Values taken from PubChem BioAssay (Tox21).
